Screens from PubChem BioAssay.
Only a selection was taken, and hits are over-represented in it overall.
TTR transcr act – TTR transcription activation, primary screen. SH-SY5Y TTR promoter Gaussia luciferase, luminescence; 100% = recombinant luciferase protein wells. activation, % at 16.7 µM. 92,000 tested, 1.3% active;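 active = activation above the mean of all tested compounds plus 3 SD, cut at about 9.5% in these data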;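 note: cells exposed to compounds for one day before reading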
HuH7 TTR inh – HuH7 TTR transcription inhibition, counter-screen; shares compounds with TTR transcr act; HuH7 TTR promoter-Gaussia luciferase reporter, luminescence; inhibition, % at 16.7 µM; 1,100 tested, 4% active;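 active = average inhibition above the solvent-only control wells' mean plus 3 SD, cut at about 15% in these data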;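 note: inhibitors lower well luminescence so higher value means more inhibition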
TTR up confirm – confirmation of human transthyretin transcription activators; shares compounds with TTR transcr act; SHSY5Y TTR promoter Gaussia luciferase, luminescence; 100% = purified Lucia enzyme wells, no cells; activation, % at 16.7 µM; 1,100 tested, under 10 active;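 active = mean activation above a set limit taken from the earlier primary screen, cut at about 11% in these data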
A number is an active result; i = inactive.

SMILES | TTR transcr act | others
CCCCn1c(SCc2c(C)noc2C)nc2cc(S(N)(=O)=O)ccc21 | 16 | HuH7 TTR inh=i;TTR up confirm=i
CCOC(=O)C1CCN(C(=O)COc2ccc3c(c2)OCO3)CC1 | i
Cc1ccc(C)c(NC(=O)Cc2coc3cc4c(cc23)CCC4)c1 | i
Nc1ccc2nc(SCc3ccccc3F)sc2c1 | i
CN(C)c1ccc(C(=O)OCC(=O)N2CCCC2)cc1 | 13.0 | HuH7 TTR inh=i;TTR up confirm=i
Cc1cccc(NC(=S)N2CCN(c3ccc(F)cc3)CC2)c1 | 10.6 | HuH7 TTR inh=i;TTR up confirm=i
CCCCOc1ccc(NC(=O)CN2CCN(CC)CC2)cc1 | 24 | HuH7 TTR inh=i;TTR up confirm=i
COc1cccc(-c2csc(N3CCN(Cc4ccccc4)CC3)n2)c1 | 10.0 | HuH7 TTR inh=i;TTR up confirm=i
Cc1cc(C)c(NC(=O)CNC(=O)COC(=O)Cc2ccccc2C)c(C)c1 | i
Clc1ccc(-c2nc(-c3ccncc3)no2)c(Cl)c1 | i
COc1ccc(-c2ccc(CN3C(C)C(=O)N(Cc4cn(CCC5OCCCO5)nn4)CCS3(=O)=O)cc2)cc1 (configuration not stated) | i
COc1cccc(CNC(=O)N2CCN(S(=O)(=O)c3ccc(Cl)cc3)CC2)c1 | i
Cc1ccc(S(=O)(=O)NCc2ccccc2)cc1C(=O)N1CCN(S(=O)(=O)c2ccccc2F)CC1 | i
COCCNS(=O)(=O)c1cc(OC)c(Cl)cc1Cl | i
COc1ccccc1-n1cnc2c(c1=O)c1nc3ccccc3nc1n2CCc1ccccc1 | i
COCCN1C(=O)COc2ccccc2C1C(=O)NC1CCCC1 (configuration not stated) | i
CCOC(=O)c1cc(OCC)c2c(ccc3cc(OC)ccc32)n1 | i
O=C(NC(=S)N1CCN(c2ccc(F)cc2)CC1)C12CC3CC(CC(C3)C1)C2 | 18.1 | HuH7 TTR inh=i;TTR up confirm=i
Cc1noc(C)c1S(=O)(=O)Nc1ccc2c(c1)C(=O)N([C@H](C)CO)C[C@H](C)[C@H](CN(C)C(=O)NC(C)C)OCCCC[C@@H](C)O2 | i
CNC[C@@H]1Oc2cc(Br)ccc2S(=O)(=O)N([C@@H](C)CO)C[C@@H]1C | i
CCN(C[C@H]1N[C@@](Cc2ccccc2)(C(=O)OC)[C@H]2C(=O)N(Cc3ccccc3)C(=O)[C@@H]12)C(C)=O | 11.7 | HuH7 TTR inh=i;TTR up confirm=i
COc1ccc(C(=O)NCC(C)(c2ccccc2)c2ccccc2)cc1S(=O)(=O)N1CCOCC1 | i
CCc1nc2ccc(C(=O)NCCOc3ccc(OC)cc3)cn2c1N(C)Cc1nccn1C | i
CN(CCc1ccccc1)C(=O)c1cccc(NC(=O)Cc2cccc(NC(=O)C3CCN(C(=O)C4CC4)CC3)c2)c1 | i
Nc1c2c(=O)[nH]c(O)cc2nn1-c1ccccc1 | i
SMILES | TTR transcr act | others
O=C(Nc1nc2ccccc2n1CCN1CCOCC1)c1ccc(COc2ccccc2Br)o1 | i
COc1ccc(C(=O)NCCCNC(=O)c2ccccn2)cc1Br | i
CN1CCN(c2ccc(Cl)cc2NC(=O)/C=C/c2ccc(F)cc2)CC1 | i
Cc1ccccc1Sc1ncnc2onc(C)c12 | i
Nc1c(C(=O)NCc2ccc3c(c2)OCO3)nnn1Cc1ccc(Br)cc1 | i
c1nc(NC[C@@H]2CCCO2)c2cc(-c3ccc4c(c3)OCO4)ccc2n1 | i
CC(=O)c1ccc(N/C=C/C(=O)c2ccc(Br)cc2)cc1 | i
O=C1CSC(=S)N1c1ccccc1 | i
O=C(COc1ccccc1)Nc1ccc(-c2nnc(-c3ccco3)o2)cc1 | 19.1 | HuH7 TTR inh=i;TTR up confirm=i
CN(C)c1ccc(C(=O)OCC(=O)N2CCCCCC2)cc1 | i
O=C(OCC#CCSc1nnc(-c2cccc3ccccc23)o1)c1cccc(C(F)(F)F)c1 | i
FC(F)(F)c1ccccc1-n1c(-c2ccco2)n[nH]c1=S | i
Clc1cccc(Cc2c(C3CCCCC3)nc3ccc(Br)cn23)c1 | i
CC1CC1C(=O)OCC(=O)Nc1cccc([N+](=O)[O-])c1 (configuration not stated) | 12.2 | HuH7 TTR inh=i;TTR up confirm=i
COc1ccc(NC(=O)Nc2ccc(OC)c(OC)c2)c([N+](=O)[O-])c1 | i
O=C(O)c1cccc(COc2cccc3ccccc23)c1 | i
CCCCCCC1NC(C(=O)O)CS1 (configuration not stated) | i
Cc1ccc(S(=O)(=O)N2C[C@H]3C(=O)C[C@@H](c4ccccc4F)N(S(=O)(=O)c4ccc(C)cc4)[C@H]3C[C@H]2c2ccccc2)cc1 | i
CC(C)(C)NC(=O)[C@H](c1cccnc1)N(C(=O)c1ccco1)c1ccc(C(C)(C)C)cc1 | i
Cc1noc(C)c1CSCC(=O)Nc1nnc(CC(C)C)s1 | i
O=C(NCCc1c[nH]c2ccccc12)[C@H](Cc1c[nH]c2ccccc12)NC1(C(=O)NC2CCCCC2)CCCCCCC1 | i
Cc1ccccc1CN1CCCCC(NC(=O)c2ccccc2C(F)(F)F)C1=O (configuration not stated) | i
Cc1nccn1CC(=O)N/N=C/c1cc(Br)cs1 | i
COc1ccccc1OCCN1C(=O)S/C(=C\c2ccco2)C1=O | 10 | HuH7 TTR inh=i;TTR up confirm=i
CCC(=O)c1ccc(OCCN2CCOCC2)cc1 | i
SMILES | TTR transcr act | others
O=C(COC(=O)COc1ccccc1)Nc1ccc2c(c1)OCCO2 | i
Nc1nc(NCCCN2CCOCC2)nc(Nc2ccc(Cl)cc2)c1[N+](=O)[O-] | 13 | HuH7 TTR inh=i;TTR up confirm=i
O=C(NCCCCNC(=O)c1cccs1)c1cccs1 | i
C[C@@H]1CN([C@@H](C)CO)C(=O)c2cc(Br)cnc2O[C@H]1CN(C)C(=O)Nc1ccc(F)cc1 | i
O=C(COc1ccc(-n2cnnn2)cc1)Nc1ccc(F)c(F)c1F | i
CCOC(=O)C1(C(=O)OCC)Cc2c([nH]c3ccccc23)[C@]2(N1)C(=O)N(C)c1ccc(Br)cc12 | i
COc1ccccc1N1C(=O)[C@@H]2C(C(=O)CN3C(=O)c4ccccc4C3=O)=NN[C@@H]2C1=O | i
Nc1ncnc2c1ncn2C1OC(CO)C(O)C1O (configuration not stated) | i
O=C1CCC[C@H]2Cc3nc4cccc(Cl)c4cc3C[C@]23CCCN13 | i
CC(C)Cc1nnc(NC(=O)CCN2C(=O)c3ccccc3C2=O)s1 | i
Cc1cccc2cc(C(c3nnnn3C(C)(C)C)N(Cc3ccco3)CC3CCCO3)c(=O)[nH]c12 (configuration not stated) | i
COC(=O)[C@@H]1C[C@H]1[C@@H](NS(=O)(=O)c1ccccc1)c1ccccc1 | 10 | HuH7 TTR inh=i;TTR up confirm=i
Cc1cc(C)c(C#N)c(SCc2ccc([N+](=O)[O-])cc2)n1 | i
COc1ccc(-c2cc3ccccc3n2CC(O)Cn2nc(C)cc2C)cc1 (configuration not stated) | i
CCN1CCN(S(=O)(=O)c2cccc3nsnc23)CC1 | i
CC(C)c1ccc(NC(=O)COC(=O)COc2ccccc2)cc1 | 10 | HuH7 TTR inh=i;TTR up confirm=i
CCc1nc2ccc(C(=O)Nc3ccc4c(c3)OCC(=O)N4)cn2c1N(C)Cc1nccn1C | i
